Sampled rows, rich in hits. Any-hit rate of the full collection: about 5.9%.
ABHD5 PLIN5 PPI: ABHD5-PLIN5 interaction inhibitors, primary screen, cell lysate, split luciferase complementation, luminescence; inhibition, % at 4 µM; Perilipin-5 (Homo sapiens) + 1-acylglycerol-3-phosphate O-acyltransferase ABHD5 (Homo …; AID 602281, 2012; 0.78% of 360,000 active; Split G. princeps luciferase complementation, 4 h;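 active means inhibition above the mean inhibition across every tested compound plus 3 SD, cut at about 22% in these data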;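 further: 0% = DMSO only wells and the 100% control is not disclosed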
PRMT1 inh: PRMT1 methyltransferase inhibitors, primary screen, biochemical, fluorescence polarization; Protein arginine N-methyltransferase 1 (Homo sapiens), Q99873; 1.3% of 370,000 active; recombinant PRMT1, activity-based probe fluorescence polarization; inhibition, % at 2.79 µM;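 active means inhibition above about 21% made by adding two undisclosed values, limit read from the data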
Rtt109 Vps75: inhibitors of C. albicans Rtt109/Vps75 HAT, primary screen, biochemical, ThioGlo CoA-SH fluorescence, plate reader. 0.16% of 330,000 active. Histone acetyltransferase RTT109 (Candida albicans (strain SC5314 / ATCC MYA-2876)), …. AID 540336, 2011. inhibition, % at 34.9 µM. purified Rtt109/Vps75, 4 h;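 active means inhibition of at least 50% in every replicate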
Target sequence (Q5AAJ8 whole entry, looked up): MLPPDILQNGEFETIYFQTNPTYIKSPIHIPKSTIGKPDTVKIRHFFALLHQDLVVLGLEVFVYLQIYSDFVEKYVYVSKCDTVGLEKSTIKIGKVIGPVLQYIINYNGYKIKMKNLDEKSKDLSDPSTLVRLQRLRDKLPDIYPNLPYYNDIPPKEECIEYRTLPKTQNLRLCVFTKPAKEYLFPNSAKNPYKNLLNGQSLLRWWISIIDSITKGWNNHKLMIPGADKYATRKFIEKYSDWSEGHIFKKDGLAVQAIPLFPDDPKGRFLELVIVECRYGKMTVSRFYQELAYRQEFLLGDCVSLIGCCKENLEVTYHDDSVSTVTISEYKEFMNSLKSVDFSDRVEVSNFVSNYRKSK
LANA-H2A inh: blockers of LANA interaction with H2A/H2B – biochemical, FP readout, HTS, primary screen | cell-free LANA-H2A/H2B peptide, fluorescence polarization | inhibition, % (no concentration beside the values) | 0.6% of 320,000 active | AID 2629, 2010; in the data active means inhibition mostly above about 10%, no sharp cut-off; inactive means mostly below about 6.7%
ALR inh: inhibitors of human ALR sulfhydryl oxidase, primary screen, biochemical, H2O2 detection, HRP-luminol luminescence, single point | 3.8% of 290,000 active | purified ALR, DTT oxidation | FAD-linked sulfhydryl oxidase ALR (Homo sapiens), P55789 | inhibition, % (no concentration beside the values);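 active means mean replicate inhibition above about 79%, with every replicate also reaching it, limit read from the data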
Target sequence (P55789 whole entry, looked up): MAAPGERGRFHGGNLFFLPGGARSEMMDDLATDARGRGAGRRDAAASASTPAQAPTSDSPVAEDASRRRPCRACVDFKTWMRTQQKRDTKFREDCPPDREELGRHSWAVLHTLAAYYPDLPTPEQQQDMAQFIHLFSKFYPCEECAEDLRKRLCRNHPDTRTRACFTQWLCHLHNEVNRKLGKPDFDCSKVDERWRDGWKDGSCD
rCAG RNA binder: binders of r(CAG) RNA repeats, primary screen, biochemical, fluorescence | r(CAG) RNA repeat, TO-PRO-1 dye displacement fluorescence | inhibition, % at 3 µM | 1.3% of 370,000 active | AID 651821, 2012;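 active means inhibition above the plate cutoff, the mean of all test compounds on that plate plus 3 SD, cut at about 35% in these data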;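 further: 0% = DMSO alone and 100% = 100 µM mitoxantrone as full dye displacement; higher means more dye released from RNA so lower well fluorescence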
PRMT1 confirm: PRMT1 methyltransferase inhibitors, confirmation, biochemical, fluorescence polarization, triplicate. shares compounds with PRMT1 inh. recombinant His-PRMT1, activity-based probe fluorescence polarization. inhibition, % at 2.79 µM. 42% of 3,300 active. AID 687036, 2013;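 active means mean inhibition across replicates above the hit cutoff derived for the earlier primary screen, cut at about 22% in these data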
The depositor's hits bear a star; / = not tested or not shown.

SMILES	ABHD5 PLIN5 PPI	PRMT1 inh	Rtt109 Vps75	LANA-H2A inh	ALR inh	rCAG RNA binder	PRMT1 confirm
CCCCCC(=O)Nc1cccc(C2=NOC3(C2)C[C@@H](C(N)=O)N(C(=O)c2cc([N+](=O)[O-])cc([N+](=O)[O-])c2C)C3)c1 (stereo partly drawn)	-2.8	2.6	12.7	2.0	/	9.5	/
Cc1cccc(NS(=O)(=O)c2ccc(OCC(=O)N3CCCC3)cc2)c1	-3.2	-1.2	-6.1	-2.3	4.9	-4.1	/
O=C(O)c1cc(=S)nc[nH]1	-6.3	38.7*	6.6	/	/	-1.6	60.0*
O[C@H](COc1ccc(C(F)(F)F)cc1)CN1CCC(C(O)(c2ccccc2)c2ccccc2)CC1	/	-1.4	/	/	/	-2.3	/
Cn1c(=S)c2[nH]c(SCc3cccnc3)nc2n(C)c1=O	-19.8	10.4	1.1	/	/	2.1	/
O=CN1CCc2scc[n+]2-c2ccccc21	0.5	40.9*	25.2	3.2	44.0	0.0	29.9*
COc1ccc(NC(=O)N(C)C[C@@H]2OCc3cn(nn3)CCCC(=O)N([C@H](C)CO)C[C@H]2C)cc1	-3.0	65.2*	/	/	/	-2.6	6.0
Cc1nc(N)sc1-c1csc(Nc2cccc(O)c2)n1	-21.3	25.2*	14.8	-2.1	46.6	20.2	4.9
O=C1NNC(c2ccccc2)=N/C1=C\c1ccco1	5.6	29.8*	22.9	-7.3	3.8	23.0	13.0
CC(=O)Oc1ccc(N2C(=O)CCC2=O)cc1	1.1	-3.7	-11.9	-2.6	4.1	0.1	/
Cc1ccc2sc(NNC(=O)c3cc(-c4cccs4)nc4ccccc34)nc2c1C	/	0.1	/	-1.5	4.8	18.9	/
O=C(NC(=S)Nc1ccc(N2CCN(C(=O)c3ccccc3)CC2)cc1)c1cccs1	-1.7	5.2	3.5	1.5	3.3	5.5	/
Cc1ccccc1-n1nc(C(=O)O)c(C)c(C#N)c1=O	-1.1	-2.2	6.4	1.1	-7.4	4.2	/
CCOc1cccc(=O)c2c(C)n(-c3ccc(C(=O)O)cc3)c(C)c12	12.6	37.0*	4.7	4.4	96.2*	27.9	12.0
COc1ccc(N2C(=O)CC(NCc3ccc(F)cc3)C2=O)cc1 (stereo not drawn)	5.3	65.8*	-1.2	-3.7	0.1	3.2	1.7
CCN(CC)c1nc(C)nc2c1nnn2Cc1ccccc1	/	-1.8	/	/	/	-1.5	/
COc1ccccc1C(=O)Oc1ccc2c(c1)O/C(=C\c1ccncc1)C2=O	6.8	38.2*	-21.8	7.9	-4.0	-10.9	12.9
Cc1cccc(N2C(=O)CC(N3CCC(c4nc5ccccc5[nH]4)CC3)C2=O)c1 (stereo not drawn)	4.7	47.3*	10.0	-1.6	-1.2	-3.0	3.0
CCOC(=O)[C@]12CCC=C1N(Cc1ccccc1)C(=O)[C@H](CC(=O)N1CCN(C(=O)c3ccco3)CC1)C2	6.7	8.4	/	/	/	3.6	/
Cc1cc(C)cc(Nc2nc(-c3ccc(S(=O)(=O)N4CCCC4)cc3)cs2)c1	-10.1	2.0	-1.2	-6.9	-1.4	6.9	/
COc1ccccc1CCC(=O)Nc1nccs1	-1.6	-1.5	-5.0	0.9	/	-2.8	/
O=C(C1CCCN(S(=O)(=O)c2cccc3ccccc23)C1)N1CCN(Cc2ccccc2)CC1 (stereo not drawn)	/	-2.8	/	/	/	4.5	/
c1ccc2c(C3=NNC(=NC4CC4)SC3)c[nH]c2c1	-5.1	37.9*	6.8	-12.6	99.2*	4.5	3.4
CN(C)c1ccc(/C=N\NC(=S)SCN2C(=O)C3CCC(C)(C2=O)C3(C)C)cc1 (stereo not drawn)	-4.2	43.5*	-5.8	2.2	1.6	13.3	8.4
COc1ccc(C2CC(=O)c3cc(OC)ccc3O2)cc1 (stereo not drawn)	3.9	-4.7	2.6	/	/	1.1	/
SMILES	ABHD5 PLIN5 PPI	PRMT1 inh	Rtt109 Vps75	LANA-H2A inh	ALR inh	rCAG RNA binder	PRMT1 confirm
Cc1cccc2cc(C(c3nnnn3Cc3ccccc3)N3CCCc4ccccc43)c(=O)[nH]c12 (stereo not drawn)	-11.0	25.9*	-0.8	-0.2	-19.0	6.4	-2.8
CCN1CCc2c(sc(NC(=S)NC(=O)c3ccccc3)c2C#N)C1	10.4	73.3*	20.7	2.7	33.5	4.5	11.9
O=S(=O)(c1ccccc1Br)N(Cc1cn(CC2CCCCC2)nn1)C1CC1	/	-1.8	/	/	/	-1.4	/
COc1ccc(/C=C/C(=O)c2ccc3c(c2)OCCO3)cc1[N+](=O)[O-]	13.9	1.1	15.7	-2.7	36.1	3.9	/
CC(CCN1CCC(C(O)(c2ccccc2)c2ccccc2)CC1)Oc1ccc(C#N)cc1F (stereo not drawn)	/	-2.9	/	/	/	4.0	/
Cc1cc(/C=C(\C#N)c2nc3ccccc3[nH]2)c(C)n1C	2.7	28.1*	6.7	-3.2	-15.0	10.0	19.4
Oc1ccc(-c2c(C3=CCCCC3)sc3ccccc23)cc1	-9.8	0.2	6.7	4.7	4.0	7.4	/
COc1ccc(CN2CN3Cc4ccccc4C3CS2(=O)=O)cc1 (stereo not drawn)	/	2.8	/	/	/	6.1	/
CCN(CC(=O)NCc1cccs1)C(=O)COc1cccc(C(F)(F)F)c1	3.8	-4.7	-5.2	-1.0	1.8	0.0	/
NC(=O)c1ccccc1NS(=O)(=O)c1ccc(F)cc1	-1.4	-2.6	4.6	-6.5	1.7	3.3	/
CCOC(=O)C1=C(CSc2nc(-c3ccccc3)ccc2C#N)OC(N)=C(C#N)C1c1cccnc1 (stereo not drawn)	5.3	40.9*	-6.0	1.2	-4.7	8.3	26.0*
Nn1c(SCc2ccc(Br)cc2)nnc1-c1n[nH]c2c1CCC2	/	-1.7	/	/	/	0.4	/
NC(=O)c1ccsc1NC(=O)COC(=O)Cc1ccccc1[N+](=O)[O-]	0.8	2.5	/	/	/	9.0	/
Cc1cc(=O)[nH]c(SCc2nnnn2-c2ccc(Cl)cc2)n1	-7.8	36.8*	-36.7	1.7	-13.6	1.9	55.2*
O=C(NC1=NC2(C=C3CCCCC3n3c(=O)n(-c4ccccc4)c(=O)n32)CN1CC1CC1)c1ccccc1 (stereo not drawn)	/	3.9	/	/	/	22.9	/

Bioassay records (PubChem BioAssay)
